Source: PubChem (Buhrlage Lab, Dana-Farber Cancer Institute and Novartis Institutes for BioMedical Research (Cambridge, Mass))
This is a sample that favours compounds with a hit; in the whole collection about 11% have one here.
USP17 block = inhibitors of human USP17 deubiquitinase | inhibition, % at 50 µM | A8MUK1 | actives 6.5% (n = 47,000) | purified USP17, Ub-rhodamine cleavage fluorescence, 3 h
Target sequence (A8MUK1 whole entry, looked up): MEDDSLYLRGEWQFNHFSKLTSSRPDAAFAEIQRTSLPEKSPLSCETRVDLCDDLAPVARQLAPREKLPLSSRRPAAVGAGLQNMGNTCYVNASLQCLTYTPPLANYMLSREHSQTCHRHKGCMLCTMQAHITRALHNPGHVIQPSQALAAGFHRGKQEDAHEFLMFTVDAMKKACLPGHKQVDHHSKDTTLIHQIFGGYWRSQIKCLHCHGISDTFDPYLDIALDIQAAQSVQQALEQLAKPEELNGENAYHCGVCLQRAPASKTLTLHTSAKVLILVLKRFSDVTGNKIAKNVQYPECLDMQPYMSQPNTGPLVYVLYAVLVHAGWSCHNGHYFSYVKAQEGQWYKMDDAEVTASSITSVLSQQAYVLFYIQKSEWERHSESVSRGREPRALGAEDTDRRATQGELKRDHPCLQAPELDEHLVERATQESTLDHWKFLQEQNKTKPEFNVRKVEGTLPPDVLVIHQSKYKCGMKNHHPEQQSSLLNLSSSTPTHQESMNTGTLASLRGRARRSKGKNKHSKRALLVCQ
USP30 block = inhibitors of human USP30 deubiquitinase | inhibition, % at 25 µM | Q70CQ3 | purified USP30, Ub-rhodamine cleavage fluorescence | actives 5.3% (n = 47,000)
OTUD3 block = inhibitors of human OTUD3 deubiquitinase; inhibition, % at 25 µM; Q5T2D3; actives 0.7% (n = 47,000); purified OTUD3, Ub-rhodamine fluorescence, 2 h; AID 1645858
USP28 block = human USP28 deubiquitinase inhibition; Q96RU2; purified USP28, Ub-rhodamine cleavage fluorescence, 30 min; inhibition, % at 25 µM; actives 3% (n = 47,000)
The depositor's hits bear a star; i = inactive; x = no result shown. Rule as the data show it: active = inhibition above about 30%; inactive = the rest.

SMILES	USP17 block	USP30 block	OTUD3 block	USP28 block
O=C(Nc1ccc(S(=O)(=O)N2CCCCC2c2cccnc2)cc1)c1ccc2c(c1)OCO2 (configuration not stated)	30	44*	10	41*
COc1ccc(C2Nc3ccccc3C(=O)N2c2ccc3c(c2)OCO3)cc1O (configuration not stated)	45*	14	10	13
CN1C(=O)CCCC12CCCN(C(=O)c1ccc(C(F)(F)F)cc1)C2 (configuration not stated)	-14	2	6	-9
O=C(Nc1ccccc1)C1Cn2ccnc2C2(CCN(C(=O)NC3CCCC3)CC2)O1 (configuration not stated)	-5	-15	2	0
CC1=C(c2ccccc2)S(=O)(=O)N(CC(=O)Nc2cccc(F)c2)C1=O	1	-15	-3	-1
CCn1c(=O)c(-c2ccc(C(=O)NCc3cc(OC)ccc3OC)cc2)nc2ccccc21	0	29	1	10
COc1ccc2c(c1)c(=O)c(S(=O)(=O)c1ccccc1)cn2Cc1cccc(C)c1	14	32*	5	23
Cc1cc(C)cc(NC(=O)Cc2csc(NC(=O)Nc3cccc(Cl)c3)n2)c1	12	32*	17	24
CCN1C(=O)c2cc(NC(=O)c3ccc(F)cc3)ccc2Oc2ccccc21	14	23	14	45*
NC(=O)c1ccc(CN2CCC3(CC2)CC3c2nnc3n2CCCCC3)cc1 (configuration not stated)	-4	-25	-14	-15
COc1cc(NC(=O)Cn2cc(C(=O)c3ccccc3)c(=O)c3cc(Cl)ccc32)cc(OC)c1	0	-23	4	0
COc1cccc(C2OC[C@@H]3COc4ccc5ccccc5c4[C@@H]3N2C)c1 (some centres not stated)	9	2	3	7
COc1ccc2c(c1)C(=O)C/C(=C\c1ccc(Cl)cc1)C2	20	20	18	16
Cc1nc2nc(C(c3ccccc3)c3ccccc3)[nH]n2c(=O)c1Cc1ccccc1	45*	20	-6	21
NCCC(=O)N1CCC2(CC1)OC(=O)N(Cc1ccccc1)c1ccccc12	-11	-4	-8	13
COc1ccccc1NC(=O)NC1CCN(c2ccc(F)cc2)C1=O (configuration not stated)	8	-39	8	0
COCC(=O)N1CCC([C@@H]2C[C@H](C(F)(F)F)n3nc(C(C)(C)C)cc3N2)CC1	51*	x	0	x
CCc1ccc(OCCn2c(CCNC(=O)C3CCCCC3)nc3ccccc32)cc1	6	27	18	17
CC(C)=CCc1c2c(c3occ(-c4ccc(O)cc4)c(=O)c3c1O)C=CC(C)(C)O2	91*	57*	44*	42*
COc1ccc2[nH]c(=O)c(CN(CCCN3CCOCC3)C(=O)Nc3ccccc3Cl)cc2c1	x	9	2	-1
CC1Cc2ccccc2N1C(=O)Cn1c(=O)cc(O)c2ccccc21 (configuration not stated)	-7	2	-6	57*
COc1ccc(NC(=O)CC(C)CC(=O)Nc2ccc(C(C)C)cc2)c(OC)c1 (configuration not stated)	46*	20	14	2
CN(C)S(=O)(=O)N1C[C@@H]2[C@@H](C1)OCC(=O)N2Cc1ccccc1	-2	-3	2	-3
COc1ccc(-c2nn(-c3ccccc3)cc2/C=C/C(=O)Nc2ccc(C(C)=O)cc2)cc1OC	55*	84*	47*	48*
CCC(C)c1ccc(N(C(=O)c2ccco2)C(C(=O)NC2CCCC2)c2ccc(N3CCOCC3)cc2)cc1 (configuration not stated)	12	48*	-2	10
SMILES	USP17 block	USP30 block	OTUD3 block	USP28 block
O=C(Nc1ccc(-c2nnc3n2CCCCC3)cc1)c1cc2ccccc2o1	-2	-2	-15	35*
CSc1nc2ncc3c(=O)n(CCc4ccccc4)ccc3n2n1	62*	44*	20	8
COc1ccccc1Nc1cc(C)c2ccccc2n1	0	-4	-3	5
COc1ccc(-n2c(=O)c3ccc(C(=O)NCCc4ccccc4)cc3n(CC(=O)NCCC3=CCCCC3)c2=O)cc1	41*	4	29	7
O=C(CCC1CCCCC1)N1CCN(Cc2nnnn2-c2cccc(F)c2)CC1	4	15	6	12
CCn1c(SCc2nc(N)c3ccccc3n2)nc2ccccc21	54*	39*	16	42*
COc1cccc2cc(C(=O)NCc3cnn4ccccc34)oc12	-3	-32	-17	-19
COc1ccc(-c2noc(NCCc3ccc(OC)c(OC)c3)n2)cc1	8	0	-3	8
Cc1cc(C)c(S(=O)(=O)N2CCC(C(=O)OC(C)C(=O)Nc3ccccc3-c3ccccc3)CC2)c(C)c1 (configuration not stated)	-2	-4	7	3
Cc1ccc(C)c(NC(=O)C(Sc2nnc(C)n2Cc2ccccc2)c2ccccc2)c1 (configuration not stated)	x	30*	14	16
CC(C)(C)c1ccc(CN2CCN(c3ccc4c(c3)CCC4)C2=O)cc1	16	27	27	13
O=C(CN1CCN(Cc2ccc3c(c2)OCO3)CC1)Nc1ccc(Cl)cc1C(=O)c1ccccc1	11	-8	1	8
Cc1ccc(CN2Cc3cc4ccccc4nc3OC2=O)o1	42*	13	4	7
COc1ccc(S(=O)(=O)N2CCC(C(=O)Nc3ccc4c(c3)OCO4)CC2)cc1	29	18	4	38*
Cc1csc(-c2cn(CC(=O)Nc3ccc(C)c(F)c3)cn2)n1	-7	24	19	13
Cc1cc(C)n(CC(=O)N2CCCCCC2c2ccncc2)n1 (configuration not stated)	-6	11	-4	-9
CC(C)NS(=O)(=O)c1cccc2c(NC(=O)C(Cc3ccccc3)NC(=O)c3ccccc3)cccc12 (configuration not stated)	6	79*	1	1
Cc1sc2nc(C)n(C3CCN(CCC(N)=O)CC3)c(=O)c2c1C	14	15	10	8
O=C(COc1ccccc1F)N1CCC(Cc2ccccc2)CC1	13	17	9	11
O=C1CCSc2ccc(S(=O)(=O)CCC(=O)N3CCc4ccccc4C3)cc2N1	39*	13	10	17
Cc1cc(C(=O)C(=O)Nc2cccc(Cl)c2)c(C)n1-c1ccc(F)cc1	-13	1	1	1
CC(=O)c1ccccc1NC(=O)COc1ccc(-c2ccc(C#N)cc2)cc1	78*	5	5	9
CC(C)CCn1c(=O)c2ccccc2n2c(CCC(=O)NC3CCCCCC3)nnc12	41*	50*	38*	16
Cc1ccc2[nH]c(=O)c(CN(Cc3cccnc3)S(=O)(=O)c3ccccc3)cc2c1	-7	10	4	-4
CCCc1nc2cccnc2n1C1CCN(C(=O)Nc2cccc(OC)c2)C1 (configuration not stated)	-3	-25	-9	-13
O=C1NC2(CCN(S(=O)(=O)c3ccc(F)c(F)c3)CC2)Nc2ccccc21	-8	-13	-6	-16
COc1ccccc1-c1nc(-c2cn(-c3cccc(Cl)c3)nn2)no1	-18	46*	17	20
Cc1nc2cc(-c3noc(-c4nn(C)c5ccccc45)n3)ccc2o1	19	42*	-7	1
COc1ccc(-c2nc(-c3ccc(=O)[nH]c3)no2)c(C)c1	-45	-155	-17	-36
